ClpP mod = qHTS Assay for Activators of ClpP; ATP-dependent Clp protease proteolytic subunit (Bacillus subtilis (strain 168)), P80244; purified B. subtilis ClpP, FRET peptide cleavage, 20 min; Potency, µM (top dose mostly 57.5 µM), for the others: at the highest dose activity change, negative = active; hit rate 1.9% among 340,000; active = well fitted falling curve with a large enough effect; inconclusive = small, poorly fitted or top-dose-only effect; inactive = no such curve, though single readings can be large or run the other way; also: potency is read from the fitted curve at half-maximal effect; the source files actives as falling curves though it sought activators and does not explain the sign; nearly all actives have a fitted effect of over 65% in size
Target sequence (P80244 whole entry, looked up): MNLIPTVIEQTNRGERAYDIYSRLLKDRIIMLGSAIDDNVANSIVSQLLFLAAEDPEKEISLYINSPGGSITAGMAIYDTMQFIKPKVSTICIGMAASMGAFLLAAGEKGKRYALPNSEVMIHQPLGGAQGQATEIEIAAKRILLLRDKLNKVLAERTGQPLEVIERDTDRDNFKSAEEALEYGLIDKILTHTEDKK
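Buffer: 100 mM Tris/HCl pH8, 100 mM KCl, 0.05% low protease BSA, 2.5% glycerol, 0.01% Tween-20. ClpP 10 microg/mL final; 20 min RT; delta FRET normalized to ADEP and DMSO controls.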
D3 ag = activates the human D3 dopamine receptor | P35462 | max activation, % | D3R DiscoveRx beta-arrestin cells, luminescence, 90 min | hit rate 0.58% among 410,000; in the data active = max activation above about 30%; also: 0% is about no effect
Target sequence (P35462 whole entry, looked up): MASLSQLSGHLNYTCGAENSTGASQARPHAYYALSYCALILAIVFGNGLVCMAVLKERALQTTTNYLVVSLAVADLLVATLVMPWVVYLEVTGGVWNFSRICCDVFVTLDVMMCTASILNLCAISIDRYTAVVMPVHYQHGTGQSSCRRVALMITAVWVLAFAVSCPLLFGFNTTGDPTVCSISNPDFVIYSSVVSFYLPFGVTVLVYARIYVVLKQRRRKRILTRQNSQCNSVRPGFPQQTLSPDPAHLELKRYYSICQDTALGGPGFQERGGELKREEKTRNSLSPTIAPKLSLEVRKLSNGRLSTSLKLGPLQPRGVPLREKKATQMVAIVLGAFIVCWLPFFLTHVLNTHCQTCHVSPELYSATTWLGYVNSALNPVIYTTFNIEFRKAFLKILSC
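Agonist mode: compounds and dopamine controls were applied to plated cells for 90 min at 37 degrees C after an overnight attachment at 1500 cells/well. Luminescent read-out followed 30 - 60 minutes at room temperature with DiscoveRx detection reagent.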
DT40 TDP1 no CPT = qHTS for Inhibitors of human tyrosyl-DNA phosphodiesterase 1 (TDP1): qHTS in cells in absence of CPT. DT40 Tdp1-/- hTDP1 cells, no CPT, ATP luminescence, 48 h. Potency, µM (series often up to 46.2 µM), inactives show at the highest dose activity change, negative = growth inhibition, hits mostly inhibitors. hit rate 15% among 420,000. AID 686978, 2013; also: potency is read from the fitted curve at half-maximal effect; % is scaled to controls: 0 for no effect and ±100 for the full control effect; nearly all actives have a fitted effect of over 55% in size
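Cells were dispensed at 400 per well, compounds added by pin tool, plates incubated ≥48 hr at 37 °C, then CellTiter-Glo added for 30 min at room temperature before luminescence reading. Line: DT40 Tdp1-/- complemented with hTDP1; camptothecin omitted.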
IL1B secr inh = blocks inflammasome-driven IL-1 beta release; hit rate 4.7% among 360,000; activity change, % at 57.5 µM; THP-1 LPS/ATP IL-1B secretion, AlphaLISA, 16 h; hits give low values; AID 743279; in the data active = activity change below about -50%; inconclusive = mostly about -30% to -49%; also: % is scaled to controls: 0 for no effect and ±100 for the full control effect
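THP-1 cells pretreated 1 hr with compounds (up to 57.5 uM final), then stimulated with LPS (250 ng/mL final) plus ATP (1.25 mM final); secreted IL-1B measured by AlphaLISA after 16 hr, decreased signal indicating inhibition.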
DRD3 antagonist = antagonists of human D3 dopamine receptor; AID 652054; max response, negative = inhibition, %; hit rate 2.5% among 360,000; D3R cells, DiscoveRx beta-arrestin luminescence, antagonist mode; hits give low values; in the data active = max response below about -50%; inconclusive = no clear call, values can overlap the other calls; also: % is scaled to controls: 0 for no effect and ±100 for the full control effect
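Cells plated overnight at 1500 cells/well, then exposed to library compounds with dopamine controls for 90 minutes at 37 degrees C. DiscoveRx reagent added for 30–60 minutes at room temperature; luminescence read, quantitative HTS format.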
TDP1 cell CPT = DT40-hTDP1 cell growth loss with CPT | chicken DT40 Tdp1-/-;hTDP1 cells + 20 nM CPT, ATP luminescence, 48 h | AID 686979 | hit rate 12% among 420,000 | Potency, µM (top dose mostly 46.2 µM), without a hit: at the top dose activity change, negative = growth inhibition, actives largely listed as inhibitors; also: potency is read from the fitted curve at half-maximal effect; % is scaled to controls: 0 for no effect and ±100 for the full control effect; nearly all actives have a fitted effect of over 55% in size
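Cell growth measured by CellTiter-Glo luminescence after a minimum 48 h, 37 C compound exposure with 20 nM CPT in Tdp1-knockout DT40 cells stably expressing hTDP1, seeded 400/well; qHTS titration format.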
An asterisk follows results filed as active; ? = inconclusive; . = no result shown; ! = not active in a repeat; [ ] = another dose, or the depositor's remark. Hits are enriched below; roughly 21% of the tested compounds scored in any of these assays. Unless noted, calls follow the shape of the dose curve; as a rule, active = well fitted inhibition curve with a large enough effect; inconclusive = small, poorly fitted or top-dose-only effect; inactive = flat fitted curve, though single readings scatter.

SMILES	ClpP mod	D3 ag	DT40 TDP1 no CPT	IL1B secr inh	DRD3 antagonist	TDP1 cell CPT
COc1ccc(S(=O)(=O)NCCS(=O)(=O)N2CCN(c3ccccc3F)CC2)cc1	0%	-11	?	.	.	?
Cc1c(NS(C)(=O)=O)c(=O)n(-c2ccccc2)n1C	3%	-1	-13%	0	?	-8%
CCN(CC)CCC(c1ccc(OC)cc1)c1c(O)cc(OC)cc1OC (stereo not given)	2%	-28	?	-19	?	21µM*
COc1ccc(C2=NO[C@@H]3C(=O)N(c4ccc5c(c4)OCCO5)C(=O)[C@H]23)cc1OC	-1%	-8	-6%	2	-17	-7%
Cc1cc(C(C)(C)C)c(O)c(C(C)(C)C)c1	2%	-15	13µM*!	23	26	?
Oc1c(N=NC(=S)Nc2ccccc2F)c2ccccc2n1Cc1ccccc1Cl	-1%	-11	5.8µM*	?	-1	6.5µM*
CN(CCc1ccccc1)C(=O)CCc1nnc(Cc2ccc3c(c2)OCO3)o1	-3%	-3	6%	11	-5	2%
CCOc1ccc(NS(=O)(=O)c2cccc(C(=O)NCC3(N(C)C)CCCCC3)c2)cc1	-21%	-5	?	-3	13	-18%
Cc1ccc(-c2csc3nc4c5ccccc5c(NCCCN(C)C)nn4c(=O)c23)cc1	4%	4	18µM*	?	1	?
O=C(COc1ccccc1)Nc1ccc2nc(SCC(=O)N3CCc4ccccc43)sc2c1	-3%	0	?	.	.	?
CN(C)c1cc(N2CCOCC2)nc(C#N)n1	-1%	.	?	.	.	?
CC(C)n1c(SCc2cc(=O)[nH]c3ccccc23)nc2c1c(=O)n(C)c(=O)n2C	-2%	7	?	24	11	?
Cc1c(C(=O)NCCc2ccncc2)cnn1-c1nccc(-c2ccccc2C(F)(F)F)n1	.	.	-57%	.	.	?
C/C(=N\NC(=O)c1ccc(N2CCCC2=O)cc1)c1ccccc1	.	2	-23%	26	1	-8%
COc1ccc(O)c(CN2CCC3(CCC(CNC(=O)c4ccccc4)O3)CC2)c1 (stereo not given)	.	.	?	.	.	3%
CCCC(=O)Nc1cc(C(=O)N(C)CC(OC)OC)ccc1S(=O)(=O)c1ccc(C)cc1	0%	3	3%	0	1	-6%
CCc1ccc(-n2c(=O)c3cccnc3n2CC(=O)NCc2ccc(F)cc2)cc1	4%	1	?	.	.	?
c1cc(-c2ccc(CN3CCOCC3)cc2)n2ccnc2c1	4%	0	-16%	11	-3	-11%
CCC(CC)C(=O)c1c[nH]c(C(=O)NCc2ccccc2OC)c1	-2%	-13	?	-12	-14	21µM*
C=C(C)CNC(=S)N/N=C(\C)c1ccc(Cl)s1	-2%	-32	16µM*	18	1	?
CCc1nc(NCc2cccnc2)c2oc3ccccc3c2n1	?	2	?	22	18	-25%
Cc1ccc(NC(=O)CSc2nc3ccc(NC(=O)CCc4ccccc4)cc3s2)cc1	-1%	1	?	.	.	?
CCNC(=O)NCc1c(C)c(C)n(Cc2ccccc2)c1-n1cccc1	.	-7	?	-8	-18	-20%
Cc1ccc(C)c(N2CCN(C(=O)c3cc(S(=O)(=O)N4CCC(C)CC4)cn3C)CC2)c1	0%	2	?	.	.	16µM*
COc1ccc(/C=N/NC(=O)c2cc(-c3ccccc3)nc3ccccc23)c(C(=O)O)c1OC	-2%	1	-23%	1	4	-16%
SMILES	ClpP mod	D3 ag	DT40 TDP1 no CPT	IL1B secr inh	DRD3 antagonist	TDP1 cell CPT
Cc1ccc(OCC(=O)Nc2nc(C)c(Cl)cc2Cl)c([N+](=O)[O-])n1	1%	2	7%	-1	6	-12%
CCC(=O)Nc1ccc2c(c1)nc(CCNC(=O)c1ccco1)n2C	.	2	0%	-6	-11	0%
CCCCOc1ccc(C2=CSC3=NCCN23)cc1[N+](=O)[O-]	0%	-19	29µM*	-25	-21	?
O=C(O)c1cccc(NC2=Nc3cccc4cccc2c34)c1	4%	5	-6%	14	5	7%
COc1ccccc1Cc1nc2ccccc2nc1SCC(=O)Nc1cc(Cl)ccc1OC	-3%	-4	?	.	.	?
Cc1ccc(Nc2ncnc3c2nc2n3CCCC2)cc1F	-3%	5	?	.	.	?
O=C1c2cccc3c(N4CCOCC4)c([N+](=O)[O-])cc(c23)C(=O)N1c1cccc2ccccc12	-1%	-19	18µM*	-6	0	12µM*
Cc1ccc(NS(=O)(=O)c2cc([N+](=O)[O-])ccc2N/N=C/c2sc(N3CCOCC3)nc2-c2ccccc2)c(C)c1	1%	13	18µM*	0	10	21µM*
Nc1nc(N)c2cc(Sc3ccc4ccccc4c3)ccc2n1	4%	1	8.2µM*	?	26	18µM*
Cc1ccc(CSc2oc(-c3cccs3)nc2S(=O)(=O)c2ccccc2)cc1	-3%	9	?	.	.	?
CCCN(CCC)CCCNC(=O)C1CCC(CNS(=O)(=O)c2cccc3nsnc23)CC1 (stereo not given)	-2%	21	1%	-2	-9	-4%
C(=C\c1ccccc1)/CN1CCN(C(CCc2ccccc2)c2nnnn2C2CCCC2)CC1 (stereo not given)	-1%	-17	?	?	-116*	18µM*
CN(Cc1ccc(C(C)(C)C)cc1)C(=O)C1CSC2(C)CCC(=O)N12 (stereo not given)	3%	3	?	21	12	16µM*
O=C(O)c1cccc(-c2ccc(/C=N/Nc3nn[nH]n3)o2)c1	.	2	2%	3	-2	16%
O=C(CCn1c(=O)[nH]c2ccccc2c1=O)N1CCN(c2ccc(Cl)cc2)CC1	4%	1	-25%	23	-17	?
CC(C)(C)c1nc2c(C#N)c(-c3ccc(Cl)cc3)ccn2n1	28µM*	-1	20µM*	-10	14	35µM*
Cc1ccccc1C(=O)c1cccn1CC(=O)NC1CCCC(C)C1C (stereo not given)	0%	-21	-18%	7	-17	?
COc1ccc(NS(=O)(=O)c2ccc(N3CCOCC3)c(NC(=O)c3cccc(F)c3)c2)cc1	?	5	8.2µM*	-29	3	9.2µM*

Screens from PubChem.
